GLP-1R inv ag = GLP-1 receptor (human) inverse agonism; Potency, µM (doses to about 38.3 µM), for inactives: at the top dose activity change, negative = inhibition, actives largely listed as inhibitors; P43220; 410,000 tested, 1.6% active; HEK293 GLP-1R CRE-luciferase, luminescence, 24 h; GLP-1R form is constitutively active; note: potency is the fitted concentration of half-maximal effect; % is set by controls: 0 for no effect and ±100 for the full control effect; nearly all actives have a fitted effect of over 55% in size
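qHTS in 1536-well format: reporter HEK293 cells expressing constitutive GLP-1R activity in DMEM + 10% Nu serum, 24 hr with compounds at 37 deg C, luminescence read after 12 min with detection reagent.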
GLP-1R agonist = GLP-1 receptor (human) agonism; AID 624172; HEK293 GLP-1R CRE-luciferase, luminescence, 4-6 h; cells express a hypersensitive GLP-1R form; P43220; 380,000 tested, 0.007% active; Potency, µM (top dose mostly 45.6 µM), without a hit: at the highest dose activation, usual class: activators; note: potency is the fitted concentration of half-maximal effect; % of control where 0% means no effect
GLS inh = blocks human kidney-isoform glutaminase activity; 410,000 tested, 0.21% active; O94925; GLS enzymatic activity, qHTS titration; Potency, µM (series often up to 45.5 µM), for the others: at the highest dose activity change, negative = inhibition, hits mostly inhibitors; AID 624170; note: potency is the fitted concentration of half-maximal effect; % is set by controls: 0 for no effect and ±100 for the full control effect
Target sequence (O94925 whole entry, looked up, canonical isoform): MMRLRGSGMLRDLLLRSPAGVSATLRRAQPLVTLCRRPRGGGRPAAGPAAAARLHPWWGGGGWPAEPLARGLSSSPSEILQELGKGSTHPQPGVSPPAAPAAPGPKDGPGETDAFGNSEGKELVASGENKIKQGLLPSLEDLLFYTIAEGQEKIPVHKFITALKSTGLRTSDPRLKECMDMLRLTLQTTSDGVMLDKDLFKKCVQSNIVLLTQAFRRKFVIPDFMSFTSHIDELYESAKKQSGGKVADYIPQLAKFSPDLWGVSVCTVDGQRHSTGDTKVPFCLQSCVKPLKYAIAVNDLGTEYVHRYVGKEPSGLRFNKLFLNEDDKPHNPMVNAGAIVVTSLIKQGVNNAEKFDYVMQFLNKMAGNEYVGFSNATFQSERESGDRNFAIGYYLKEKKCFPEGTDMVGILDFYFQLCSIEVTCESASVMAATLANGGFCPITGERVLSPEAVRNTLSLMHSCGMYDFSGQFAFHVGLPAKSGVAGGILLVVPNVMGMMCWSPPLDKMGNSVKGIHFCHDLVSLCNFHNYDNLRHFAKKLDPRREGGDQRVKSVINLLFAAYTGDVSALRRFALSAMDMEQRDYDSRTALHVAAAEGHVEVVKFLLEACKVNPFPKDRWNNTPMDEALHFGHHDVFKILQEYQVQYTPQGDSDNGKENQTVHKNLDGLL
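Enzyme dispensed in phosphate buffer (45 mM, pH 8.2, 0.02% Tween-20), compounds pinned in, then 1 mM L-glutamine solution and the glutamate oxidase–HRP–Amplex Red mix added; fluorescence read immediately and again after 30 min at room temperature.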
hERG WT inh = KCNH2 (human, wildtype) channel inhibition; 340,000 tested, 0.37% active; U2OS, BacMam KCNH2, thallium flux FluxOr; active compounds read low; Q12809; activity change, % at 1.84 µM; AID 720551;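 active = maximum activity change below -70%; inconclusive = maximum activity change between -70% and -50%; inactive = maximum activity change above -50%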; note: % is set by controls: 0 for no effect and ±100 for the full control effect
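U2OS cells were transduced with wild-type KCNH2 virus (2.03 x 10^8 / mL) for 4 h at room temperature, then cultured overnight at 37 C. Thallium flux was read with FluxOr dye. Rate constants were normalized to DMSO controls.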
KCNH2 3.1 inh = blocks the human KCNH2 3.1 channel isoform | AID 720553 | activity change, % (tested at about 1.8 µM) | U2OS KCNH2 3.1, thallium flux FluxOr; active compounds read low | 340,000 tested, 0.95% active;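 active = maximum activity change below -70%; inconclusive = maximum activity change from -70% to -50%; inactive = maximum activity change above -50%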;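 note: thallium influx rate constant from kinetic fluorescence after stimulation buffer; % is set by controls: 0 for no effect and ±100 for the full control effect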
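Kinetic fluorescence (2 min after stimulation buffer) measures Tl+ influx through KCNH2 3.1 expressed by viral transduction in U2OS cells; the rate constant is normalized against DMSO controls serving as positive and negative references.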
HEK293 tox = cytotoxicity in counter-screen for GLP-1R inverse agonists | Potency, µM (highest dose often 38.3 µM), without a hit: at the top dose activity change, negative = inhibition, hits mostly inhibitors | 410,000 tested, 0.13% active | HEK293 cAMP-luciferase reporter cells, luminescence, 24 h;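 note: loss of luciferase light is scored as toxicity; potency is the fitted concentration of half-maximal effect; % is set by controls: 0 for no effect and ±100 for the full control effect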
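Compound-treated cells are incubated 24 hr at 37 deg C under 5% CO2 after a 12 hour attachment period, then luciferase detection reagent is added and luminescence is measured following 12 min at room temperature; lowered signal indicates toxicity.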
* hit, by the source's call; ? = inconclusive; . = no result shown; [ ] = remark or other dose. Hits are enriched below; roughly 2.8% of the tested compounds scored in any of these assays. Unless noted, calls come from the whole dose curve; as a rule, active = well fitted curve in the direction sought with a large enough effect; inconclusive = small, poorly fitted or top-dose-only effect, or another doubt; inactive = no such curve, though single readings can be large; an effect the other way counts as inactive or inconclusive.

SMILES	GLP-1R inv ag	GLP-1R agonist	GLS inh	hERG WT inh	KCNH2 3.1 inh	HEK293 tox
O=C(CCS(=O)(=O)c1ccc(Br)s1)Nc1cc(C(F)(F)F)cc(C(F)(F)F)c1	?	.	3.7%	.	.	?
COc1ccc(C(=O)Nc2ccc(C(=O)N3CCCCC3C)cc2)c(OC)c1OC (centres undefined)	-7.6%	-5.5%	2.3%	0.2	-4.8	-3.9%
Cc1ccc(N(CC(O)CN2CCCCC2)S(=O)(=O)c2ccccc2[N+](=O)[O-])cc1 (centres undefined)	-27.6%[7.66 µM]	6.5%	0.0%	7.5	-3.7	0.6%[7.66 µM]
O=C(CSCc1cnn(-c2ccccc2)c1-n1cccc1)Nc1ccc(F)cc1F	?	.	-2.6%	.	.	-11.9%
Cc1ccccc1NC(=O)c1cccc(C(F)(F)F)c1	-28.0%	16.5%	-2.5%	8.8	-3.0	1.1%[1.53 µM]
CC(C)=CCC/C(C)=C\CC/C(C)=C\CC/C=C(\C)CC/C=C(\C)CCC=C(C)C	.	-5.2%	6.2%	.	.	.
O=S(=O)(c1ccc(Br)cc1)N1CCn2cccc2C1c1ccc(Br)cc1 (centres undefined)	?	.	-4.6%	.	.	-1.4%
CCCCn1c(SCC(=O)N2c3ccccc3Sc3ccccc32)nc2c1c(=O)n(C)c(=O)n2C	11.2µM*	3.0%	0.9%	-1.5	-39.5	-29.8%
CSCCC(NC(=O)COc1ccccc1)C(=O)N1CCN(c2ccccc2O)CC1 (centres undefined)	-10.3%	-2.3%	?	6.8	-1.9	-6.7%
CCN(CC(=O)Nc1c(F)cccc1F)C(=O)C1CCN(S(=O)(=O)c2ccc(C)c(C)c2)CC1	?	6.5%	-14.0%	-3.9	10.2	-11.4%
CN1C[C@@H]2C(c3ccc(Cl)nc3)C3(c4ccc(C#N)cc4)CC2(C3)[C@H]1c1ccccc1 (some centres undefined)	?	-2.8%	9.8%	8.1	-76.6*	-3.1%
Cc1cccc(N2CCN(C(=O)c3cn(C4CCCCC4)c(=O)c4c3c3ccccc3n4C)CC2)c1C	?	.	-6.0%	.	.	-5.4%
CCc1cccc(CC)c1N(COC)C(=O)Cn1c(C)nc2ccccc21	2.24µM*	.	5.1%	.	.	7.2%
CCc1ccccc1N1C(=O)N(Cc2cc(=O)n3ccccc3n2)c2ccccc2S1(=O)=O	-15.0%	0.2%	3.3%	.	.	-10.3%
CC(C)N(Cc1ccccc1)C(=O)CN1C(=O)COc2ccc(S(=O)(=O)N3CCCCCC3)cc21	7.94µM*	-2.5%	2.3%	-36.9	-8.5	-5.3%
Cn1sc2ccccc2c1=O	12.0%	0.9%	-13.5%	-9.1	-6.6	-29.8%
COc1ccc(C(CNC(=O)c2cccc(S(=O)(=O)N3CCCc4ccccc43)c2)N(C)C)cc1 (centres undefined)	?	-3.3%	10.6%	-18.3	-73.6*	-12.0%
C=C(C)CCC1(C)NC(=O)N(c2ccccc2)N1 (centres undefined)	10µM*	0.5%	-28.8%	1.4	-2.4	?
O=S(=O)(Cc1c(F)cccc1Cl)c1ncn[nH]1	-7.0%	8.2%	6.9%	-4.4	3.0	-14.5%
CN(Cc1ccc2c(c1)OCCO2)C(=O)CSc1ncnc2sccc12	-55.1%	20.6%	17.0%	-21.4	12.0	6.2%
O=C1COc2ccc(-c3cc(-c4ccc(Cl)cc4)c4c(n3)-c3ccccc3OC4)cc2N1	2.2%	0.7%	10.7%	.	.	-2.5%
CC1(C)Cc2c(C#N)c(SCCOc3ccccc3)nc(N3CCOCC3)c2CO1	12.6µM*	2.3%	7.7%	-2.5	-85.4*	-20.6%
CCOC(=O)c1sc(NC(=O)CCN2CCN(C)CC2)c(C(=O)OCC)c1C	11.0%	13.7%	4.4%	28.2	-19.3	3.4%
Cc1cc(N2CCN(c3ccc(C(F)(F)F)cc3[N+](=O)[O-])CC2)c2ccccc2n1	7.94µM*	-1.1%	-0.8%	-97.9*	-101.7*	?
CCOc1ccc(CN2CCN(CCCc3ccccc3)CC2CCO)cc1 (centres undefined)	?	-4.0%	2.5%	-81.5*	-8.2	-4.9%
SMILES	GLP-1R inv ag	GLP-1R agonist	GLS inh	hERG WT inh	KCNH2 3.1 inh	HEK293 tox
Cc1ccc(NC(=O)CN2CCCC2c2cccs2)cc1S(=O)(=O)N1CCCCC1 (centres undefined)	4.47µM*	7.1%	1.2%	-0.6	-0.5	0.5%
Oc1ccccc1C=NNC(=S)NC1CC2C=CC1C2 (centres undefined)	?	16.9%	22.3%	-37.8	-0.1	?
O=C(NNc1ccccc1[N+](=O)[O-])Nc1ccc(Cl)c(Cl)c1	?	2.7%	?	-7.5	-4.3	-1.9%
Cc1ccc(C(=O)Nc2ncc3c(Cl)cccc3n2)cc1	7.08µM*	-32.7%	-3.0%	12.0	-3.7	-23.9%
CN(C)S(=O)(=O)N(CC(=O)NCCSCc1ccc(Cl)cc1)c1ccccc1	8.91µM*	15.2%	-3.1%	3.1	-18.1	4.9%
CNC(=S)N/N=C/c1c2ccccc2c(Cl)c2ccccc12	7.94µM*	0.0%	-4.8%	2.1	-23.9	3.55µM*
Cc1cc(Cl)ccc1NC(=S)NCc1ccccc1	11.2µM*	3.4%	19.5%	-2.9	4.9	-6.6%
CCC(C(=O)N1CCN(c2cccc(Cl)c2)CC1)c1ccccc1 (centres undefined)	5.01µM*	-3.3%	8.6%	-11.2	-10.4	-20.8%
CCCc1ncc(C(O)c2ccccc2OC)n1C (centres undefined)	1.3%	10.0%	2.7%	-201.1*	7.0	-1.8%
c1ccc(-c2cn(-c3ccccc3)c3ncnc(N4CCCCC4)c23)cc1	3.16µM*	3.5%	12.3%	4.2	-0.8	-5.9%
CCC(C(=O)NCCC(C)C)n1ccc2cc(S(=O)(=O)N3CCCCC3)ccc21 (centres undefined)	7.94µM*	1.5%	5.2%	-1.0	12.5	-9.8%
Cc1c(C(=O)NCc2ccc(F)cc2)oc2ccc(S(=O)(=O)N3CCCCC3)cc12	10µM*	.	-2.4%	.	.	3.5%
COc1ccc(-n2cc(-c3ccccc3)nc2SCC(=O)Nc2ccccc2)cc1Cl	?	.	-1.2%	.	.	-1.6%
CC(=O)Nc1ccc(NC(=O)Cn2cnc3c(cnn3C(C)(C)C)c2=O)cc1	15.6%	28.4%	-0.6%	0.9	25.2	-9.7%
Cc1cc(C)cc(NC(=O)C(=S)NCc2ccccc2)c1	11.2µM*	-3.4%	-19.5%	0.5	-5.3	1.2%
COc1ccc(NC(=O)c2cccc(S(=O)(=O)N3CCc4ccccc43)c2)c(OC)c1	8.5%	-3.9%	-1.9%	-88.9*	8.5	5.4%
